Measured values taken from ChEMBL document CHEMBL1157539, “Thousands of chemical starting points for antimalarial lead identification” (Nature, 2010).

The compounds below were run on HepG2 (assay: GSK_TCMDC: Percent inhibition of human HepG2 cell line. Test compounds present at 10uM.).
Assay type: functional

COc1c(F)cc(CC(C)NCC(O)c2cccc(Cl)c2)cc1F.Cl (configuration not stated) was tested. Which Inhibition did it give?
The Inhibition was 0%.

Which Inhibition does the source give for FC(F)(F)c1ccc(NC(=S)N2CCC(CN3CCC(c4c[nH]c5ccccc45)CC3)CC2)cc1 here?
Its Inhibition is 35%.

How did the Inhibition turn out when CCCCCc1cc(O)c2c3c(c(=O)oc2c1)CN(C)CC3 was run?
Its Inhibition is 4%.

Which Inhibition does the source give for CC(C)c1ccc(C=CC(=O)NC2CCC(CN3CCC(c4c[nH]c5ccccc45)CC3)CC2)cc1 (configuration not stated) here?
The Inhibition was 50%.

With O=C(/C=C/c1ccc(Cl)c(Cl)c1)N1CCC2CC(N3CCC(c4c[nH]c5ccccc45)CC3)CCC2C1 (configuration not stated) as the compound, how does the Inhibition read?
Its Inhibition is 31%.

With CC(C)/C(=C(/F)CN1C(=O)C(NC(=O)c2cc3ccccc3[nH]2)C(=O)N(c2ccccc2)c2ccccc21)c1ccccc1 (configuration not stated) as the compound, how does the Inhibition read?
Its Inhibition is 7%.

How did the Inhibition turn out when C=C[C@H]1CN2CC[C@H]1C[C@H]2[C@H](O)c1cc(/C=C/c2ccc(F)cc2)nc2ccc(OC)cc12.Cl was run?
The Inhibition was 25%.

CN(c1cc(NC(=O)c2cccs2)ccn1)C1CCN(Cc2cccc(C#N)c2)CC1.O=C(O)C(F)(F)F was tested. Which Inhibition did it give?
Its Inhibition is 59%.

C=C[C@H]1CN2CC[C@H]1C[C@@H]2[C@@H](O)c1ccnc2ccccc12 [CINCHONINE] was tested. Which Inhibition did it give?
Its Inhibition is 0%.

For CC[C@H]1CN2CC[C@@H]1C[C@H]2[C@H](O)c1cc(N2CCC(CO)CC2)nc2ccc(OC)cc12, which Inhibition is on record?
The Inhibition was 4%.

With N#Cc1c(Cl)cccc1Oc1ccc(S(=O)(=O)N2CCC(CN3CCC(c4c[nH]c5ccccc45)CC3)CC2)cc1 as the compound, how does the Inhibition read?
The Inhibition was 36%.

For COC(=O)c1ccc(CC(C)NCC(O)c2cc(Cl)c(N)c(Cl)c2)cc1 (configuration not stated), which Inhibition is on record?
Its Inhibition is 0%.
